Assay outcomes deposited in PubChem by National Center for Advancing Translational Sciences (NCATS).
A selection: hits, their analogues and other compounds. The true share with any hit is near 19%.
DT40 TDP1 no CPT: qHTS for Inhibitors of human tyrosyl-DNA phosphodiesterase 1 (TDP1): qHTS in cells in absence of CPT | DT40 Tdp1-/- hTDP1 cells, no CPT, ATP luminescence, 48 h | Potency, µM (series often up to 46.2 µM), usual class: inhibitors | 420,000 compounds, 15% hits | AID 686978, 2013; note: nearly all actives have a fitted effect of over 55% in size
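A cellular qHTS used chicken DT40 cells lacking endogenous Tdp1 but carrying stably transfected human TDP1. Compounds were applied without camptothecin, and cell growth kinetics were judged by ATP-dependent luminescence after ≥48 hr.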
HT1080 IDH1KD tx: qHTS for induction of synthetic lethality in tumor cells producing 2HG: qHTS for the HT-1080-IDH1KD cell line; HT-1080 IDH1 knockdown viability, ATP luminescence, 48 h; Potency, µM (titrated, usually from 46.1 µM), most hits filed as cytotoxic; 360,000 compounds, 2% hits
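Cytotoxicity counter-line: IDH1KD HT-1080, 48 h, CellTiter-Glo. Curves classed by r2, magnitude and activity.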
TDP1 cell CPT: qHTS for Inhibitors of human tyrosyl-DNA phosphodiesterase 1 (TDP1): qHTS in cells in presence of CPT. Potency, µM (doses to about 46.2 µM), hits mostly inhibitors. 420,000 compounds, 12% hits. chicken DT40 Tdp1-/-;hTDP1 cells + 20 nM CPT, ATP luminescence, 48 h; note: nearly all actives have a fitted effect of over 55% in size
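Cell growth measured by CellTiter-Glo luminescence after a minimum 48 h, 37 C compound exposure with 20 nM CPT in Tdp1-knockout DT40 cells stably expressing hTDP1, seeded 400/well; qHTS titration format.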
HT1080NT lethal: qHTS for induction of synthetic lethality in tumor cells producing 2HG: qHTS for the HT-1080-NT fibrosarcoma cell line; HT-1080-NT fibrosarcoma viability, CellTiter-Glo ATP luminescence, 48 h; Potency, µM (highest dose often 46.1 µM), actives largely listed as cytotoxic; 360,000 compounds, 1.6% hits;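 note: NT is the 2HG producing partner of a matched IDH1 knockdown line; nearly all actives have a fitted effect of over 55% in size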
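Viability of the 2HG-overproducing fibrosarcoma line after 48 hours of compound exposure at 37 degrees C was determined by luminescence with CellTiter-Glo, and concentration-effect curves were then fitted and categorized.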
IL1B secr inh: qHTS for Inhibitors of Inflammasome Signaling: IL-1-beta AlphaLISA Primary Screen; THP-1 LPS/ATP IL-1B secretion, AlphaLISA, 16 h; stronger effect = lower value; activity change, % at 57.5 µM; 360,000 compounds, 4.7% hits; AID 743279, 2014; in the data active = activity change below about -50%; inconclusive = mostly about -30% to -49%
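Secreted IL-1B measured by AlphaLISA bead assay after 16 h compound exposure of THP-1 cells; compounds (final up to 57.5 uM) added 1 h before LPS (250 ng/mL) and ATP (1.25 mM) stimulation; lower signal means less secretion.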
A number is an active result; 0 = inactive; ? = inconclusive; - = no result given. Unless noted, calls come from the whole dose curve; as a rule, active = well fitted curve in the direction sought with a large enough effect; inconclusive = small, poorly fitted or top-dose-only effect, or another doubt; inactive = no such curve, though single readings can be large; an effect the other way counts as inactive or inconclusive.

SMILES	DT40 TDP1 no CPT	HT1080 IDH1KD tx	TDP1 cell CPT	HT1080NT lethal	IL1B secr inh
CC(C)CN1CCCC2(CCN(C(=O)c3cnccn3)CC2)C1	0	-	0	-	-
CCOC(=O)C1(CCOc2ccccc2)CCN(Cc2ccc(O)c(OCC)c2)CC1	?	?	0	?	-89
COc1cc(/C=N/NC(=S)Nc2cccc(S(=O)(=O)N(C)C)c2)ccc1O	18µM	0	?	0	-98
CCOC(=O)Cn1cc(/C=C(/C#N)C(=O)NC(C)C)c2ccccc21	0	0	0	0	0
O=C(Nc1cnn(Cc2c(Cl)cccc2Cl)c1)c1ccc([N+](=O)[O-])cc1	16µM	0	?	0	0
Nc1c(C(O)(C(F)(F)F)C(F)(F)F)cc(C(O)(C(F)(F)F)C(F)(F)F)c2ccccc12	?	23µM	?	21µM	-96
Cc1ccc(OCC(=O)NNC(=S)NC(=O)C2CCCCC2)c(C)c1	20.6µM	0	?	0	0
CC(=O)Oc1ccc(N(C(C)=O)S(=O)(=O)c2cccs2)c2ccccc12	?	18µM	12µM	?	0
Cc1cc(C)cc(N(C(=O)c2ccccn2)C(C(=O)NC2CCCCC2)c2cccs2)c1 (centres undefined)	0	?	?	0	0
O=C(CCc1nnc(COc2ccccc2)o1)NCCc1cccs1	0	0	0	0	0
CCN(C(=O)CSc1nc2nc(C)cc(C)n2n1)c1cccc(C)c1	0	0	0	0	0
CC(C)(C)c1ccc(-c2n[nH]c(=S)n2Cc2ccccc2)cc1	12µM	?	?	?	0
O=[N+]([O-])c1ccc(C[n+]2cccc3ccccc32)cc1	?	0	?	0	0
O=C(Nc1ccncc1)Nc1ccc(Cl)cc1	?	0	?	0	-94
CN(C)S(=O)(=O)c1ccc(C(=O)NCC(=O)N/N=C/c2ccco2)cc1	0	0	0	0	0
O=C1c2sc3nc4ccccc4n3c2C(=O)N1c1ccccc1Cl	7.31µM	0	2.59µM	0	?
COc1ccc(CN2CCN(CC=C(C)C)C(CCO)C2)cc1Cn1cccn1 (centres undefined)	0	0	0	0	0
CCOC(=O)N1CCC(=NNc2ccc(S(N)(=O)=O)cc2[N+](=O)[O-])CC1	0	0	0	?	0
NC(=O)C1CCCN(CC(O)COCc2ccc(Cl)cc2)C1 (centres undefined)	0	0	0	0	0
Cc1n[nH]c(C)c1S(=O)(=O)N1CCCC(C(=O)NCc2ccc(F)cc2)C1 (centres undefined)	0	0	0	0	0
CCOC(=O)[C@]12CCC=C1N(Cc1cccc3ccccc13)C(=O)[C@H](CC(=O)N1CCN(C(=O)C3CC3)CC1)C2	?	0	?	0	0
COc1cccc(CN2CCN(C3CCN(c4ccccc4C)CC3)CC2CCO)c1 (centres undefined)	18µM	0	?	0	0
COc1ccc(NC(=O)C2CCCCN2S(=O)(=O)c2ccccc2)cc1S(=O)(=O)N1CCOCC1 (centres undefined)	0	0	0	0	0
NNC(=S)Nc1c(F)cc(F)cc1Br	13µM	0	?	0	0
Cc1nc2nc(SCC(=O)N3CCOCC3)nn2c(C)c1Cc1ccccc1	0	0	?	0	0
SMILES	DT40 TDP1 no CPT	HT1080 IDH1KD tx	TDP1 cell CPT	HT1080NT lethal	IL1B secr inh
CC(CC(=O)O)Nc1ccccc1O (centres undefined)	?	0	20.6µM	0	0
Cc1cc(-c2nn3c(C)nnc3s2)ccc1NC(=O)C(C)(C)C	0	0	0	0	0
COC(=O)c1c2c(nc3ccccc13)CCC2	?	0	0	0	0
COc1ccc(S(=O)(=O)N(CCc2ccccc2)CC(=O)NCc2ccc(C)cc2)cc1	21µM	-	?	-	-
COc1cc2c(cc1OC)C(C)N(C(=O)Nc1cc(C)cc(C)c1)CC2 (centres undefined)	2.6µM	7.3µM	3.3µM	6.5µM	0
c1ccc(-c2csc3ncnc(N4CCOCC4)c23)cc1	?	0	0	0	0
CN(C(=O)c1cccc(NC(=O)Cc2ccc(NC(=O)C3CCCN(C(=O)C4CCC4)C3)cc2)c1)C1CCCCC1 (centres undefined)	?	0	23.1µM	0	0
CCOC(=O)c1ccc(NC(=O)Cn2ncc(Cl)c(Cl)c2=O)cc1	2.31µM	4.61µM	2.31µM	16.4µM	-100.2
CCN(CC)C(=O)c1sc2nc(-c3ccncc3)[nH]c(=O)c2c1C	0	0	0	0	0
COc1ccc2c(c1)c1c(c(=O)n(Cc3ccccc3)c(=O)n1Cc1ccccc1Cl)n2C	0	-	0	-	-
CCOc1ccc(C(=O)OCc2cc(=O)n3nc(C4CCCCC4)sc3n2)cc1	16µM	-	?	-	-
Cc1ccc(S(=O)(=O)N2CCN(CCC#N)CC2)cc1	0	0	0	0	0
O=C(c1ccc(Cl)c(Cl)c1)N1CCC(=O)N(C(COCc2ccc(Cl)cc2)Cc2ccccc2)CC1 (centres undefined)	16.4µM	?	?	0	-73.1
C=CCNc1ncnc2c1ncn2[C@H]1CN(C2CCCC2)C[C@@H](CO)O1	0	0	0	0	0
O=C(CSC1=Nc2ccccc2N=C(c2ccc(F)cc2)C1)Nc1cccc(C(F)(F)F)c1	23µM	-	?	-	-
CCOC(=O)[C@]12CCC=C1N(Cc1cccc3ccccc13)C(=O)[C@H](CC(=O)N1CCCCC1)C2	26µM	?	?	0	0
COc1ccc(C2=NN(C(=O)CCC(=O)O)C(c3ccccc3F)C2)cc1 (centres undefined)	0	0	0	0	0
Cn1c(=O)c2c(nc(N3CCOCC3)n2Cc2ccc(Br)cc2)n(C)c1=O	20.6µM	-	10.3µM	-	-
CCOC(=O)[C@]12CCCC=C1N(Cc1ccccc1)C(=O)[C@H](CC(=O)NCCc1ccccc1OC)C2	13µM	0	?	0	0
CCOc1ccc(-c2cc(NC(=O)c3c(F)cccc3F)c(C(=O)O)s2)cc1	21µM	0	0	0	0
CCCOc1ccc(N2CC(C(=O)NCCc3ccc(OC)c(OC)c3)CC2=O)cc1 (centres undefined)	0	0	0	0	0
COc1ccc(CCNC(=O)/C(C#N)=C/c2cccc(OCc3ccccc3)c2)cc1OC	18µM	0	?	?	?
O=C(Nc1ccccc1N1CCCCC1)c1cc(S(=O)(=O)N2CCOCC2)ccc1F	?	0	?	0	0
Cc1cccc(CNc2ncncc2-c2ccccc2C(F)(F)F)c1	0	-	0	-	-
CCN(CC)C(=O)CSc1nnc(-c2ccccn2)n1Cc1ccccc1	0	0	0	0	0
